Experimental findings from PubChem BioAssay AID2284371 (EPA ToxCast) are described below.

Records with an inconclusive call do not appear. Active and inactive are the calls of the source. Rule for the calls: active = hit-call score of the fitted dose curve at least 0.9, where 1 is the maximum; inconclusive = response in the unintended direction; inactive = score below 0.9.

This assay in a line: ATG_M_61_EcoTox2: Attagene TRANS-FACTORIAL EcoTox-2 HepG2 Assay for M61 Transcription Factor (Internal Marker). The protocol:
ATG_EcoTox2 is a cell-based, multiplexed assay created by modifying the existing Attagene TRANS-FACTORIAL system to include a panel of nuclear receptors from some or all the following species: human (Homo sapiens), african clawed frog (Xenopus laevis), rainbow trout (Oncorhynchus mykiss), japanese medaka (Oryzias latipes), and zebrafish (Danio rerio). The ECOTOX2-FACTORIAL format uses HepG2, a human liver cell line, with measurements taken at 24 hours after chemical dosing in a 24-well plate. ATG_M_61_EcoTox2 is one of 29 assay components calculated in the ATG_EcoTox2 assay. It is designed to make measurements of mRNA induction, a form of inducible reporter, as detected with fluorescence intensity signals by Reverse transcription polymerase chain reaction (RT-PCR) and Capillary electrophoresis technology.The assay endpoint ATG_M_61_EcoTox2 was analyzed in the positive analysis fitting direction relative to DMSO as the negative control and baseline of activity. Using a type of inducible reporter, measures of mRNA for gain-of-signal activity can be used to understand the background control at the transcription factor-level as they relate to the gene. Furthermore, this assay endpoint can be referred to as a secondary readout, because this assay has produced multiple assay endpoints where this one serves a background control function. To generalize the intended target to other relatable targets, this assay endpoint is annotated to the background measurement intended target family, where the subfamily is internal marker.
Human liver HepG2 cells are transiently transfected with multiple reporter transcription units (MRTUs) in 6-well plates using FuGene 6 reagent (Roche; 3 ml FuGene/1 mg DNA). The MRTU constructs are regulated by a cis-regulating element (promoter). Each RTU expresses a GAL4-UAS that regulates the transcription of a nearby target reporter gene sequence. A major difference between the CIS and TRANS system is that in CIS activities of endogenous TFs are measured, whereas the TRANS assay evaluates changes in activities of exogenous, chimeric NR-Gal4 proteins. […] At the end of 24 hour incubation, total RNA was isolated using TriZol reagent (Invitrogen). The isolated RNA is then reverse-transcribed using oligo(dT) primer and Mo-MLV reverse transcriptase (Invitrogen) with DNAse I (Ambion) treatment for 30 min. The one-tenth of the produced cDNA was amplified by PCR using Taq DNA polymerase (Invitrogen) and two reporter sequence-specific primers. The PCR products were fluorescently labeled by primer extension with 6-arboxyfluorescein (6-FAM) 5'-labeled reporter sequence-specific primer (2 min at 95 C, 20 s at 68 C and 10 min at 72 C) and these products were digested with 5U of HpaI (New England Biolabs) for 2h at 37 C. The fragments were purified using Qiaquick PCR columns (Qiagen), analyzed on an ABI 3130xL genetic analyzer (Applied Biosystems) with peak positions identified by using a set of X-rhodamine (ROX)-labeled MapMarker1000 molecular weight standards (BioVentures). The raw capillary electrophoresis data was processed using Attagraph software (Attagene).
On to `CC(C)OC(=O)C(C)(C)Oc1ccc(C(=O)c2ccc(Cl)cc2)cc1`, for which the result was inactive.

Consider `CC(c1cc2ccccc2s1)N(O)C(N)=O` (stereo unspecified), for which the call was inactive.

Regarding `Cc1nc(-c2ccc(C(F)(F)F)cc2)sc1C(=O)NCc1ccc(OC(C)(C)C(=O)O)cc1`, the result was inactive.

With `CC(C)(Oc1ccc(CCNC(=O)c2ccc(Cl)cc2)cc1)C(=O)O`, the outcome was inactive.

`Cc1cccc(Nc2cc(Cl)nc(SCC(=O)O)n2)c1C`: the call was inactive.

Consider `C[C@]12C=CC(=O)C=C1CC[C@@H]1[C@@H]2C(=O)C[C@@]2(C)[C@H]1CC[C@]2(O)C(=O)CO`, for which the result was inactive.

As for `C=C(c1ccc(C(=O)O)cc1)c1cc2c(cc1C)C(C)(C)CCC2(C)C`, the compound was called inactive.

Regarding `CC(C)(Oc1ccc(C2CC2(Cl)Cl)cc1)C(=O)O` (stereo unspecified), the compound was classed as inactive.

For `CC(C)(Oc1ccc(Cl)cc1)C(=O)O`, the outcome was inactive.

For the compound `CN(CCOc1ccc(CC2SC(=O)NC2=O)cc1)c1ccccn1` (stereo unspecified), the call was inactive.

Turning to `Cc1c(C)c2c(c(C)c1O)CCC(C)(COc1ccc(CC3SC(=O)NC3=O)cc1)O2` (stereo unspecified), the outcome was inactive.
